PostGolgi ctrl: growth of the yeast control strain, post-Golgi counter-screen; efflux-deficient yeast background strain, growth absorbance A615, 16 h; 98,000 compounds, 5% hits; AID 738; inhibition, % at 10 µM
CYP2C9 inhib: blocks human cytochrome P450 2C9; inhibition, % at 5 µM; P11712; CYP2C9 Supersomes, luciferin-H conversion, luminescence; 96,000 compounds, 20% hits;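 active means blocking of liver enzyme CYP2C9 beyond about 50% at 5 µM, limit read from the data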
CYP2C19 act: cytochrome P450 2C19 (human) activation | recombinant CYP2C19, luciferin-H EGE luminescence; hits give high values; 0 = fully inhibited enzyme, 1 = untreated enzyme | activation factor at 5 µM | 96,000 tested, under 10 active | AID 1025;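 active means activation factor of at least 2 at 5 µM in the primary screen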;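 further: 0 = wells with 2.5 mM tranylcypromine and 1 = vehicle-only wells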
Target sequence (P33261 whole entry, looked up): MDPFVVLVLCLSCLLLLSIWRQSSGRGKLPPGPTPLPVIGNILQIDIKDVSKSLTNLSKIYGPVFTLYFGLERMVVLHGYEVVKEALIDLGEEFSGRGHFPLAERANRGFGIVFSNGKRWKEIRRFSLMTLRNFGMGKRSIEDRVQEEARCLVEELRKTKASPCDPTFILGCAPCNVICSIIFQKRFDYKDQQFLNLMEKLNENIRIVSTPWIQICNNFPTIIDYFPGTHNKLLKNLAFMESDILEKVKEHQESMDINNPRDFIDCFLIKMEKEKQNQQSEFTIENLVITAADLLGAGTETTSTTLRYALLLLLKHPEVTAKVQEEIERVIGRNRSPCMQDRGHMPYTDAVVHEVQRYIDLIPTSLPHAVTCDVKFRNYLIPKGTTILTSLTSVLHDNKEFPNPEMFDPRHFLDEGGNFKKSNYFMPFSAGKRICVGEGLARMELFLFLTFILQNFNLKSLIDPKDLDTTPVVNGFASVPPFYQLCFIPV
PostGolgi yeast: growth inhibition of a yeast mutant, post-Golgi transport screen. post-Golgi transport phenotypic cell assay. inhibition, % at 10 µM. 98,000 compounds, 0.9% hits. AID 739;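 further: yeast cells grown in 1536-well plates; yeast grown about 18 h at 30C before absorbance read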
CYP2C19 inh: blocks human cytochrome P450 2C19. P33261. CYP2C19 Supersomes, luciferin-H EGE luminescence, 30 min. inhibition, % at 5 µM. 96,000 compounds, 21% hits. AID 778;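 active means CYP2C19 inhibition above a set limit at 5 µM in the primary screen, cut at about 50% in these data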;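 further: plate controls were negative control wells for no effect and 2.5 mM tranylcypromine positive control for full effect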
CYP2C9 activ: increases human cytochrome P450 2C9 activity. recombinant CYP2C9, luciferin-H conversion, luminescence; hits give high values; factor 1 = untreated enzyme, 0 = blocked. activation factor at 5 µM. 96,000 compounds, 1.4% hits. AID 1024;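 active means activation factor of 2 or more for CYP2C9 at a 5 µM dose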;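 further: 0 = sulfaphenazole-blocked wells and 1 = vehicle-only wells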
* hit, by the source's call; nt = no result shown. Shown are actives, neighbours in structure and some others; about 32% of the full set was active somewhere. Unless noted, no stated cut-off is given here; in the data, active means inhibition above about 30%; inactive means the rest.

SMILES	PostGolgi ctrl	CYP2C9 inhib	CYP2C19 act	PostGolgi yeast	CYP2C19 inh	CYP2C9 activ
Cc1ccc(NC(=O)CN(c2cc(C)cc(C)c2)S(=O)(=O)c2c(C)noc2C)nc1	25	72*	0.5	-3	48	0.3
CCOC(=O)N1CCN(S(=O)(=O)c2cccc3ccc(C)nc23)CC1	4	-69	0.3	-1	66*	1.7
Cc1ccc(C2/C(=C(/O)c3ccc(Br)cc3)C(=O)C(=O)N2Cc2ccco2)o1 (centres undefined)	5	72*	1.1	-1	-13	0.3
CC1(c2ccccc2)CC(c2ccccc2)=Nc2nonc2N1 (centres undefined)	19	52*	0.1	0	94*	0.5
CCCC1CCC(C(=O)Nn2cnc3ccccc3c2=O)CC1 (centres undefined)	13	56*	0.4	0	58*	0.4
O=C(C1CCN(c2ccc(N3CCOCC3)nn2)CC1)N1CCN(c2ccc(F)cc2)CC1	-5	4	1	11	1	1
CCNc1c2c3c(cccc3n(C)c1=O)C(=O)c1ccccc1-2	11	53*	0.8	6	18	0.5
Cc1ccc(S(=O)(=O)N2CCN(C(=O)c3nn(C(C)C)c(=O)c4ccccc34)CC2)cc1C	21	59*	0.6	-3	38	0.4
CC1CCN(S(=O)(=O)c2cc(Cl)ccc2Br)CC1	29	-213	0	8	98*	3.1*
c1ccc(N2CCCCC2)c(NC2=NCCC2)c1	-2	18	0.9	-8	6	0.8
CC(NC(=O)c1cccc(F)c1)C(c1cccs1)N1CCN(C)CC1 (centres undefined)	2	6	0.9	-10	9	0.9
O=C(CC(C(=O)N1CCc2ccccc21)n1ccnc1)NCc1cccnc1 (centres undefined)	6	nt	nt	33*	nt	nt
C=CCn1c(Cc2csc(N)n2)nnc1SCC(=O)Nc1ccc(C(=O)OCC)cc1	7	43	0.7	6	32	0.6
CN(/C=C/C(=O)C(F)(F)C(F)(F)F)Cc1ccccc1	24	10	0.4	3	62*	0.9
Cc1sc2nc(CN(CCc3ccccc3)C(=O)c3ccco3)[nH]c(=O)c2c1C	nt	21	1	nt	1	0.8
COc1ccc(N2Cc3cccc(C(=O)N4CCN(C(=O)c5ccco5)CC4)c3C2=O)cc1	1	64*	0.7	-5	26	0.4
C=CCn1c(Cc2ccc(OC)cc2)nnc1SCC(=O)NCCc1ccccc1	3	30	0.7	-18	26	0.7
CC(C)OC(=O)CCC(=O)Nc1nc2ccccc2s1	27	66*	0.2	-6	81*	0.3
COc1ccc(NC(=O)C2(c3ccc(NC(=O)c4ccc(OC(C)=O)cc4)cc3)CCCC2)cc1	3	6	1	-3	3	0.9
CC1=C(C(=O)OCC(C)C)C(c2ccc(F)cc2)NC(=O)N1 (centres undefined)	33*	29	0.1	3	90*	0.7
Cc1ccc(C2C(=O)N(C3CCC(C)CC3)CC(=O)N2C2CC2)cc1 (centres undefined)	2	-89	0.9	6	8	1.9
O=c1nc2n(c3cc(Cl)c(S(=O)(=O)N4CCOCC4)cc13)CCCCC2	-2	9	1.1	-3	-13	0.9
Cc1ccc(Nc2nc(N)nc(CSc3nccn3C)n2)c(C)c1	9	-7	0.9	9	8	1.1
O=S(=O)(NCC(c1cccnc1)N1CCN(c2ccccc2)CC1)c1cc(F)ccc1F (centres undefined)	75*	38	0.6	95*	36	0.6
CC(C)COc1ccc(/C=C2/Sc3ccccc3C2=O)cc1	3	31	0.7	-2	30	0.7
SMILES	PostGolgi ctrl	CYP2C9 inhib	CYP2C19 act	PostGolgi yeast	CYP2C19 inh	CYP2C9 activ
NC1=NC(c2ccccc2Cl)n2c(nc3ccccc32)N1 (centres undefined)	30	-3	1	4	-3	1
CCCSc1nc(N)c2c3c(sc2n1)CN(C)CC3	9	26	0.2	6	82*	0.7
CCOC(=O)/C(C#N)=C\c1ccc(N2CCN(C)CC2)cc1	4	28	1	0	4	0.7
Cc1c(-c2ccccc2)sc(Br)c1C(=O)N1CCOCC1	10	-31	0.8	2	24	1.3
CCn1c(C)cc(=S)c2ccccc21	-5	1	1	-10	4	1
O=C(CC1CCCC1)Nc1nc2ccccc2[nH]1	1	12	0.9	4	13	0.9
Cn1nnnc1NCc1c(F)cccc1Cl	3	-15	0.9	0	9	1.1
Cc1nn2c(N3CCCC3)cc(C(C)C)nc2c1-c1ccccc1	-2	-14	1.1	22	-8	1.1
O=C(COC(=O)Cn1cnc2ccccc21)NCCc1ccc(Cl)cc1	2	19	0.7	10	28	0.8
Cc1noc(C)c1COC(=O)c1cccc(S(=O)(=O)N2c3ccccc3CC2C)c1 (centres undefined)	30	80*	0.4	2	59*	0.2
Cc1ccc(C2CC(C(F)(F)F)n3nc(C(=O)NCC4CCCO4)cc3N2)cc1 (centres undefined)	0	58*	0.5	10	47	0.4
O=[N+]([O-])c1ccc(-c2ccc(/C=N/c3c(-c4ccco4)nc4ccccn34)o2)cc1	9	10	1	4	-3	0.9
COC(=O)c1ccc(CSc2nnc(-c3c[nH]c4ccccc34)n2C)o1	4	78*	0.1	3	93*	0.2
Cc1cccc(Cn2c(=O)c3c(nc4n3CCCN4Cc3ccccc3)n(C)c2=O)c1	42*	48	0.9	-6	12	0.5
COc1cc2cc(C(c3nnnn3C(C)(C)C)N3CCc4ccccc4C3)c(=O)[nH]c2cc1OC (centres undefined)	7	81*	0.3	-3	65*	0.2
c1coc(CN=C2NC(=NCc3ccco3)c3ccccc32)c1	-5	40	0.4	5	55*	0.6
Cn1c(CNC(=O)Nc2cccc(Cl)c2)nnc1SCc1ccccc1	1	1	1	-14	1	1
CCc1sc(N(C(=O)Cc2ccccc2)c2ccccc2)nc1-c1ccccc1	5	38	0.8	-2	18	0.6
C(#Cc1ccc(C#CCN2CCOCC2)cc1)CN1CCOCC1	3	-15	1.1	-1	-10	1.1
Cc1ccccc1S(=O)(=O)Cc1ccc(C(=O)N2CCN(c3ncccn3)CC2)o1	5	84*	0.1	-2	92*	0.2
CCCCNC(=O)N1CCOCCOCCN(C(=O)NCCCC)CCOCCOCC1	2	-14	1.1	-2	-7	1.1
